# Reference: PubChem BioAssay (EPA / NIEHS)
# Values joined by “and” are separate entries in the source; they are usually repeats but may differ in a detail not shown here. Identical values can stand only once. The source holds several records for some structures; these can differ, active in one and inactive in another. Active and inactive are the calls of the source. The calls were made as follows: active = hit-call score of the fitted dose curve at least 0.9, where 1 is the maximum; inactive = score below 0.9.
# How the values were obtained:
# [1] = read-out: Monokine induced gamma interferon (MIG), CXCL9 (gene 4283); assay: BSK_KF3CT_MIG: BioMAP Diversity Plus: KF3CT Assay for Monokine induced gamma interferon (MIG) Biomarker Activity (AID 2284248); details: primary human keratinocytes with fibroblasts
# Method in brief: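 ELISA read-out of MIG after 24 h chemical exposure of human skin primary co-culture (keratinocytes, foreskin fibroblasts). Gain of signal relative to DMSO negative control was analysed.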
# [2] = read-out: Collagen I, COL1A1 (gene 1277); assay: BSK_hDFCGF_CollagenI: BioMAP Diversity Plus: hDFCGF Assay for Collagen I Biomarker Activity (AID 2284250); details: primary human foreskin fibroblasts
# Method in brief: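 Collagen I quantified by ELISA 24 h after chemical dosing of human dermal fibroblast primary cells, with parallel SRB staining (0.1%, TCA-fixed, 560 nm) for overt cytotoxicity.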
# [3] = read-out: Interferon-inducible T-cell alpha chemoattractant (ITAC), CXCL11 (gene 6373); assay: BSK_hDFCGF_ITAC: BioMAP Diversity Plus: hDFCGF Assay for Interferon-inducible T-cell alpha chemoattractant (ITAC) Biomarker Activity (AID 2284251); details: primary human foreskin fibroblasts
# Method in brief: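 I-TAC levels were read by ELISA on human dermal foreskin fibroblast primary cultures 24 h after dosing, analysed against DMSO in the positive direction. Cytotoxicity was assessed alongside by sulforhodamine B total-protein staining.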
# [4] = read-out: Plasminogen activator inhibitor-1 (PAI1), SERPINE1 (gene 5054); assay: BSK_KF3CT_PAI1: BioMAP Diversity Plus: KF3CT Assay for Plasminogen activator inhibitor-1 (PAI1) Biomarker Activity (AID 2284252); details: primary human keratinocytes with fibroblasts
# Method in brief: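 PAI-1 levels quantified by ELISA after 24 h compound exposure of primary human skin keratinocytes co-cultured with fibroblasts. Activity is the gain relative to DMSO; cytotoxicity tracked in parallel cultures via SRB staining.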
# [5] = read-out: Interleukin-8 (IL8), CXCL8 (gene 3576); assay: BSK_KF3CT_IL8: BioMAP Diversity Plus: KF3CT Assay for Interleukin-8 (IL8) Biomarker Activity (AID 2284254); details: primary human keratinocytes with fibroblasts
# Method in brief: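 IL-8 read-out: ELISA, 24 h post-dose, human skin primary co-culture (keratinocytes + foreskin fibroblasts). DMSO = baseline; positive-direction fit.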
# [6] = read-out: Collagen IV, COL4A1 (gene 1282); assay: BSK_MyoF_CollagenIV: BioMAP Diversity Plus: MyoF Assay for Collagen IV Biomarker Activity (AID 2284247); details: primary human lung fibroblasts
# Method in brief: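 Collagen IV quantified by ELISA in human lung fibroblast cultures 24 h after chemical treatment, with DMSO as baseline. Parallel SRB staining (0.1% SRB after TCA fixation, 560 nm) flags overt cytotoxicity.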
# [7] = read-out: Plasminogen activator inhibitor-1 (PAI1), SERPINE1 (gene 5054); assay: BSK_MyoF_PAI1: BioMAP Diversity Plus: MyoF Assay for Plasminogen activator inhibitor-1 (PAI1) Biomarker Activity (AID 2284256); details: primary human lung fibroblasts;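 as to outcome: PAI-1 protein level measured by ELISA in fibroblast cultures; PAI-1 read 24 h after compound addition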
# Method in brief: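 MyoF lung fibroblasts, human primary; compound 24 h; PAI-1 ELISA; positive-direction fit vs DMSO baseline; parallel SRB total-protein staining for cytotoxicity.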
# [8] = read-out: Vascular cell adhesion molecule 1 (VCAM1), VCAM1 (gene 7412); assay: BSK_BF4T_VCAM1: BioMAP Diversity Plus: BF4T Assay for Vascular cell adhesion molecule 1 (VCAM1) Biomarker Activity (AID 2284249); details: primary human bronchial epithelial cells with fibroblasts
# Method in brief: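 Cell-surface VCAM-1 quantified by ELISA after 24 h chemical exposure of human bronchial epithelial/dermal fibroblast co-cultures, with SRB staining in parallel wells for cytotoxicity; DMSO baseline, positive-direction fitting.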
# [9] = read-out: Monocyte Chemoattractant Protein-1 (MCP1), CCL2 (gene 6347); assay: BSK_IMphg_MCP1: BioMAP Diversity Plus: IMphg Assay for Monocyte Chemoattractant Protein-1 (MCP1) Biomarker Activity (AID 2284253); details: primary human endothelial cells with macrophages
# Method in brief: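 ELISA readout of MCP-1 at 24 hours in IMphg co-cultures of venular endothelial cells and macrophages, normalised to DMSO; parallel cultures stained with sulforhodamine B for overt cytotoxicity.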
# [10] = read-out: Macrophage Inflammatory Protein-1 Alpha (MIP1a), CCL3 (gene 6348); assay: BSK_IMphg_MIP1a: BioMAP Diversity Plus: IMphg Assay for Macrophage Inflammatory Protein-1 Alpha (MIP1a) Biomarker Activity (AID 2284255); details: primary human endothelial cells with macrophages
# Method in brief: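 MIP-1a protein levels were quantified by ELISA after 24 h treatment of human endothelial cell–macrophage co-cultures, compared with DMSO. Parallel cultures were fixed with TCA and stained with 0.1% SRB to gauge overt cytotoxicity.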
smiles,measurement,setting,value
CC(=O)OC(c1ccccc1)C(Cl)(Cl)Cl (stereo not given),outcome,[1],inactive
same,outcome,[2],inactive
same,outcome,[3],inactive
same,outcome,[4],inactive
same,outcome,[5],inactive
CC1(C)Cc2cccc(O)c2O1,outcome,[6],inactive
same,outcome,[7],inactive
Oc1ccc(-c2ccccc2)cc1,outcome,[6],inactive
same,outcome,[7],inactive
O=C(O)C(F)(F)C(F)(F)C(F)(F)C(F)(F)C(F)(F)C(F)(F)C(F)(F)C(F)(F)C(F)(F)C(F)(F)F,AC50,[6],816 nM (active) and 843 nM (active)
same,AC50,[1],6.52 µM (active) and 5.48 µM (active)
same,AC50,[8],4.89 µM (active) and 5.89 µM (active)
same,AC50,[2],3.39 µM (active)
same,outcome,[2],inactive
same,AC50,[3],5.59 µM (active)
same,AC50,[4],2.66 µM (active) and 4.56 µM (active)
same,outcome,[9],inactive
same,AC50,[5],3.33 µM (active) and 5.2 µM (active)
same,outcome,[10],inactive
same,AC50,[7],5.52 µM (active) and 6.52 µM (active)
CCOP(=S)(OCC)SCCS(=O)(=O)CC,outcome,[6],inactive
same,outcome,[7],inactive
ClC1=C(Cl)[C@]2(Cl)[C@H]3[C@H]([C@H]4C=C[C@H]3C4)[C@@]1(Cl)C2(Cl)Cl,outcome,[6],inactive
same,outcome,[7],inactive
COC(=O)c1sccc1S(=O)(=O)NC(=O)Nc1nc(C)nc(OC)n1,outcome,[6],inactive
same,outcome,[7],inactive
CC(C)CCCCCCOC(=O)c1ccccc1C(=O)OCCCCCCC(C)C,outcome,[6],inactive
same,outcome,[7],inactive
Nc1cccc2ccccc12,outcome,[6],inactive
same,outcome,[7],inactive
CCOC(=O)/C=C(C)/C=C/C[C@@H](C)CCCC(C)C,AC50,[6],7.11 µM (active)
same,AC50,[7],32.3 µM (active)
BrCCBr,outcome,[6],inactive
same,outcome,[7],inactive
O=Cc1cccc(Oc2ccccc2)c1,outcome,[6],inactive
same,outcome,[7],inactive
OCc1ccco1,outcome,[6],inactive
same,outcome,[7],inactive
CCOP(=S)(OCC)Oc1ccc(S(C)=O)cc1 (stereo not given),outcome,[6],inactive
same,outcome,[7],inactive
ClC(Cl)=C(Cl)C(Cl)=C(Cl)Cl,outcome,[6],inactive
same,outcome,[7],inactive
COC(=O)Cc1ccccc1,outcome,[1],inactive
same,outcome,[2],inactive
same,outcome,[3],inactive
same,outcome,[4],inactive
same,outcome,[5],inactive
COP(=S)(OC)Oc1c(Cl)cc(C)cc1Cl,outcome,[6],inactive
same,outcome,[7],inactive
CC(=O)C(Cl)C(=O)N(C)C (stereo not given),outcome,[6],inactive
same,outcome,[7],inactive
COc1cc(OC)nc(NC(=O)NS(=O)(=O)c2ncccc2C(=O)N(C)C)n1,outcome,[6],inactive
same,outcome,[7],inactive
Oc1c(I)cc(I)cc1I,AC50,[6],4.34 µM (active)
same,outcome,[7],inactive
